The source of these data is PubChem BioAssay AID1508601 (ICCB-Longwood Screening Facility, Harvard Medical School, 2020).

Experiment [1] in a line: p53 stabilisation in HPV-positive human cells, imaging, p53-positive nuclei imaging, 24 h, 48 h (AID 1508601). Conditions: 24/48 h.
For experiment [2], the target named is Cellular tumor antigen p53 (Homo sapiens) (UniProt P04637). Described as above. Conditions: 24/48 h, stronger effect = higher value.
[3] abbreviates: measured here: cell number at 24 h, Library stock concentration: 3.33 mM.
Where [4] appears, read: measured here: cell number at 48 h, Library stock concentration: 3.33 mM.
Setting [5] is: Library stock concentration: 3.33 mM.
Where [6] appears, read: measured here: p53 positive nuclei at 24 h, Library stock concentration: 3.33 mM.
Where [7] appears, read: measured here: cell number at 24 h, Library stock concentration: 46 uM.
Setting [8] is: measured here: cell number at 24 h, Library stock concentration: 278 uM.
[9] abbreviates: measured here: cell number at 24 h, Library stock concentration: 1.67 mM.
[10] abbreviates: measured here: cell number at 24 h, Library stock concentration: 10 mM.
The mark [11] stands for this setting: measured here: cell number at 48 h, Library stock concentration: 46 uM.
Where [12] appears, read: measured here: cell number at 48 h, Library stock concentration: 278 uM.
Setting [13] is: measured here: cell number at 48 h, Library stock concentration: 1.67 mM.
Setting [14] is: measured here: cell number at 48 h, Library stock concentration: 10 mM.
Where [15] appears, read: Library stock concentration: 46 uM.
[16] abbreviates: Library stock concentration: 278 uM.
[17] abbreviates: Library stock concentration: 1.67 mM.
Setting [18] is: Library stock concentration: 10 mM.
Setting [19] is: measured here: p53 positive nuclei at 24 h, Library stock concentration: 46 uM.
[20] abbreviates: measured here: p53 positive nuclei at 24 h, Library stock concentration: 278 uM.
Setting [21] is: measured here: p53 positive nuclei at 24 h, Library stock concentration: 1.67 mM.
Setting [22] is: measured here: p53 positive nuclei at 24 h, Library stock concentration: 10 mM.

Several values for one entry are separate records, joined by “and”; a condition that tells them apart may be missing. Identical values can stand only once. Screen size: about 5,700 compounds; about 85 (1%) were called active. Cut-off read from the data, not from the text of the source: active = p53-positive nuclei above about 36% (passing the limit was not always enough); inactive = the rest. For the sample, actives were picked, then their nearest neighbours and some compounds at random.

Chain of Cellular tumor antigen p53 (Homo sapiens) (P04637 whole entry, looked up): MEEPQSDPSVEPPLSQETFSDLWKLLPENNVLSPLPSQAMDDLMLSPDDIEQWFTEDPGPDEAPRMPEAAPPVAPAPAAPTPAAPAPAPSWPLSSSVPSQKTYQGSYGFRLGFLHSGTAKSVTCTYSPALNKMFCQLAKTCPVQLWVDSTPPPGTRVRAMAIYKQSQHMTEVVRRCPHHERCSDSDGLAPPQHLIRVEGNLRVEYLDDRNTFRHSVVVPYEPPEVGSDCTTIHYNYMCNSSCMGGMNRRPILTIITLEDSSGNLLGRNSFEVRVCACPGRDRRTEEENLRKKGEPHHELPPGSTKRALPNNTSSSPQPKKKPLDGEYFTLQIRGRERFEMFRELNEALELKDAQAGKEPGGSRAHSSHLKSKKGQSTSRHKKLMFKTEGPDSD

`COC1=C2CC(C)CC(OC)C(O)C(C)C=C(C)C(OC(N)=O)C(OC)C=CC=C(C)C(=O)NC(=CC1=O)C2=O` (configuration not stated): the nuclei count, normalised in experiment [1] (setting [3]) stood at 40.1%; in experiment [1] (setting [4]) it was 28.1%. The p53-positive nuclei, normalised in experiment [2] (setting [5]) is -0.0882% (inactive); in experiment [2] (setting [6]), -0.356%.

For the molecule `CCCCCN=C(N)N/N=C/c1c[nH]c2ccc(OC)cc12`, the nuclei count, normalised was 107% in experiment [1] (measured here: cell number at 24 h, concentration not given here); 112% and 109% in experiment [1] (measured here: cell number at 48 h, concentration not given here). The p53-positive nuclei, normalised in experiment [2] (concentration not given here) is -0.135% (inactive) and -0.2% (inactive); in experiment [2] (measured here: p53 positive nuclei at 24 h, concentration not given here), 0.0257% and -0.191%.

Consider `CC1C[C@H]2[C@@H]3CCC4=CC(=O)C=C[C@]4(C)[C@@H]3C(=O)C[C@]2(C)[C@]1(O)C(=O)CO` (some centres not stated), for which the nuclei count, normalised was found to be 104% in experiment [1] (setting [3]) and 88.5% in experiment [1] (setting [4]). Also, the p53-positive nuclei, normalised is 1.05% (inactive) in experiment [2] (setting [5]) and 1.05% in experiment [2] (setting [6]).

`CN(CCC(Oc1ccc(-c2ccccc2)cc1)c1ccc(F)cc1)CC(=O)O` (configuration not stated): the nuclei count, normalised in experiment [1] (setting [7]) worked out at 112%; in experiment [1] (setting [8]), 111%; in experiment [1] (setting [9]), 107%; in experiment [1] (setting [10]), 115%; in experiment [1] (setting [11]), 109%; in experiment [1] (setting [12]) it was 113%. Moreover, the nuclei count, normalised in experiment [1] (setting [13]) was determined as 104%; in experiment [1] (setting [14]), 110%. For the same molecule, the p53-positive nuclei, normalised is -0.199% (inactive) in experiment [2] (setting [15]); -0.17% (inactive) in experiment [2] (setting [16]); 0.114% (inactive) in experiment [2] (setting [17]); -0.129% (inactive) in experiment [2] (setting [18]); -0.152% in experiment [2] (setting [19]); -0.0916% in experiment [2] (setting [20]). The p53-positive nuclei, normalised was -0.153% in experiment [2] (setting [21]) and -0.0944% in experiment [2] (setting [22]).

With `O=C1CC(c2ccc([N+](=O)[O-])cc2)=NN1c1ccccc1`, the nuclei count, normalised in experiment [1] (setting [7]) turned out to be 114%; in experiment [1] (setting [8]), 115%; in experiment [1] (setting [9]), 116%; in experiment [1] (setting [10]) it was 117%; in experiment [1] (setting [11]), 107%; in experiment [1] (setting [12]), 109%. For the same molecule, the nuclei count, normalised in experiment [1] (setting [13]) came to 110%; in experiment [1] (setting [14]), 106%. The p53-positive nuclei, normalised was -0.127% (inactive) in experiment [2] (setting [15]); 0.0933% (inactive) in experiment [2] (setting [16]); -0.137% (inactive) in experiment [2] (setting [17]); -0.204% (inactive) in experiment [2] (setting [18]); -0.0266% in experiment [2] (setting [19]); 0.0349% in experiment [2] (setting [20]). Further, the p53-positive nuclei, normalised in experiment [2] (setting [21]) is 0.0231%; in experiment [2] (setting [22]) it was 0.0862%.

On to `CC(O)[C@H]1C(=O)N2C(C(=O)OCOC(=O)C(C)(C)C)=C(SC3CN(C4=NCCS4)C3)C(C)[C@@H]12` (some centres not stated), for which the nuclei count, normalised was 106% in experiment [1] (setting [3]) and 101% in experiment [1] (setting [4]). The p53-positive nuclei, normalised in experiment [2] (setting [5]) was -0.0394% (inactive); in experiment [2] (setting [6]), -0.252%.

For `CC1(C)SC2C(NC(=O)C(NC(=O)N3CCNC3=O)c3ccccc3)C(=O)N2C1C(=O)O` (configuration not stated), the nuclei count, normalised came to 118% in experiment [1] (setting [3]) and 111% in experiment [1] (setting [4]). The p53-positive nuclei, normalised was -0.143% (inactive) in experiment [2] (setting [5]) and -0.242% in experiment [2] (setting [6]).
